FEN1 inh – inhibitors of human flap endonuclease 1. P39748. Recombinant FEN1 flap cleavage, fluorescence, 15 min. Potency, µM (titrated, usually from 114 µM), for the others: at the top dose activity change, negative = inhibition, usual class: inhibitors. actives 0.35% (n = 390,000); note: % is set by controls: 0 for no effect and ±100 for the full control effect; nearly all actives have a fitted effect of over 65% in size
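With each library titrated from low to high concentration, compounds met 10 nM FEN1 for 15 min at room temperature before 50 nM substrate was added; readings at 0 and 15 min fed four-parameter Hill curve fits.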
BLM helicase inh-1 – blocks DNA unwinding by human BLM helicase; Potency, µM (top dose mostly 56.1 µM), for inactives: top-dose activity change, negative = inhibition, most hits filed as inhibitors; recombinant BLM DNA unwinding, fluorescence dequenching; actives 0.2% (n = 350,000); P54132;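 note: plate controls were vehicle for no effect and no enzyme for full effect; nearly all actives have a fitted effect of over 35% in size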
Target sequence (P54132 whole entry, looked up): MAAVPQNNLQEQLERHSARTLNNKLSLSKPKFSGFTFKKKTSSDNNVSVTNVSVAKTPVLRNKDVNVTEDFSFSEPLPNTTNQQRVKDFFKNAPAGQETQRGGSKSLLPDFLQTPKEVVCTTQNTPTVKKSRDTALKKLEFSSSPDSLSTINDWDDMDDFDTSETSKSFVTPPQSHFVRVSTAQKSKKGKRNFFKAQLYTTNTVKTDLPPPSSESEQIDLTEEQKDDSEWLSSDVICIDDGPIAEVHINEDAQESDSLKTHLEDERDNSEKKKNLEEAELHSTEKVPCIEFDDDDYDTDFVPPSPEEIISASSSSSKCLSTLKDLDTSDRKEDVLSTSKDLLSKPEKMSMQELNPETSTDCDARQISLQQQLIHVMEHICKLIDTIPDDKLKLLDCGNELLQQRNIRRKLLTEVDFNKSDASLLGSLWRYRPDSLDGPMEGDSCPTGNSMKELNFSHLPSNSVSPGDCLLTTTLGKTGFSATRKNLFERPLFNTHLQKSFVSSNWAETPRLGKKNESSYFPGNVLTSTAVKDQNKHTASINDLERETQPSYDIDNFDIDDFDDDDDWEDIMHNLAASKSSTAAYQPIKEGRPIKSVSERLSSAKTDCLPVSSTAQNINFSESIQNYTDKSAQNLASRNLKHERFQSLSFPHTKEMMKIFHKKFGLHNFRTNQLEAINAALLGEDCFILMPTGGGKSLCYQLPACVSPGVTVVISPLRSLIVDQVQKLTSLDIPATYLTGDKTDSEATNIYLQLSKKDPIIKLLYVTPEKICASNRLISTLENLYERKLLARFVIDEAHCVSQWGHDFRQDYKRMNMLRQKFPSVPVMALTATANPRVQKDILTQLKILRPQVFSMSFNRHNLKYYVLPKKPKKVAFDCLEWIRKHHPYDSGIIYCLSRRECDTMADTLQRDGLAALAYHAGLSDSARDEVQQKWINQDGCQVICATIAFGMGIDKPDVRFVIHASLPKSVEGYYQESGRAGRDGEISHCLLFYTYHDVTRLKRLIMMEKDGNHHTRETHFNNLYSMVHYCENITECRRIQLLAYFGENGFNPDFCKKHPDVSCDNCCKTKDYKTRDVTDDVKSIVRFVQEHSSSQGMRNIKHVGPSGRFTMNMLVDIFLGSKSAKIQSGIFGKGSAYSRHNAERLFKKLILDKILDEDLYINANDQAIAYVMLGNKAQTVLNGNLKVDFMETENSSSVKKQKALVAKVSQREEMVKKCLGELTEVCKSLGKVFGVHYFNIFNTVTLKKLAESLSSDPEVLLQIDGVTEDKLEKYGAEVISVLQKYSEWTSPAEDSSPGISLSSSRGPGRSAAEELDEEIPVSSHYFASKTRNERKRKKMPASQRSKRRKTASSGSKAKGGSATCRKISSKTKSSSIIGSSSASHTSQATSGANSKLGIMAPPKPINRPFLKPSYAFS
RECQ1 helicase – RECQ1 (human) helicase inhibition. P46063. RECQ1 DNA unwinding, red fluorescence kinetic read. Potency, µM (doses to about 57.3 µM), inactives show at the highest dose activity, negative = inhibition, most hits filed as inhibitors. actives 0.54% (n = 240,000). AID 2549;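 note: plate controls were vehicle for no effect and no enzyme for full effect; nearly all actives have a fitted effect of over 30% in size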
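50 nM RECQ1T1 preincubated 15 min with compound in Tris pH 8.0 buffer with MgCl2, DTT, Tween-20 and 2.5 ug/ml poly(dI-dC); started with 200 nM TAMRA/BHQ-2 forked duplex and 2 mM ATP. Unwinding read as fluorescence (525/598 nm), two reads 2 h apart.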
L3MBTL1 inh – blocks human L3MBTL1. Q9Y468. actives 0.66% (n = 230,000). AlphaScreen L3MBTL1–H3K9me1 peptide binding. Potency, µM (series often up to 57.1 µM), inactives show at the top dose activity, negative = inhibition, actives largely listed as inhibitors. AID 485360; note: % is set by controls: 0 for no effect and ±100 for the full control effect; nearly all actives have a fitted effect of over 60% in size
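L3MBTL1 (50 nM) pre-complexed 30 min with biotinylated H3(1-15)K9me1 peptide (75 nM), then compounds added for 30 min at room temperature; AlphaScreen streptavidin donor/nickel chelate acceptor beads (10 ug/mL final) read after 30 min dark incubation.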
WRN helicase inh-1 – blocks human WRN helicase; Q14191; actives 0.46% (n = 360,000); WRN helicase unwinding, fluorescent forked duplex, kinetic; Potency, µM (top dose mostly 114 µM), inactives show at the highest dose activity change, negative = inhibition, usual class: inhibitors; note: % is set by controls: 0 for no effect and ±100 for the full control effect; nearly all actives have a fitted effect of over 55% in size
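Fluorescence dequenching readout, ex 525 nm/em 598 nm, kinetic mode: forked duplex DNA (100 nM final) with adjacent fluorophore and quencher unwound by WRN (20 nM final) with 2 mM ATP. Compound preincubation 15 min, room temperature.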
WRN helicase inh-2 – WRN helicase inhibition, cherry-pick retest. shares compounds with WRN helicase inh-1. WRN helicase DNA unwinding, fluorescence kinetic. Potency, µM (top dose mostly 57.1 µM), for the others: top-dose activity, negative = inhibition, most hits filed as inhibitors. actives 63% (n = 610); note: nearly all actives have a fitted effect of over 65% in size
TO DNA binding – counter-screen for WRN helicase inhibitors: DNA binding; shares compounds with WRN helicase inh-1; thiazole orange DNA binding displacement, fluorescence; Potency, µM (highest dose often 57.1 µM), for inactives: top-dose activity change, negative = inhibition, usual class: inhibitors; actives 10% (n = 610);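 note: drop in dye fluorescence marks compound binding to DNA; % is set by controls: 0 for no effect and ±100 for the full control effect; nearly all actives have a fitted effect of over 60% in size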
BLM helicase inh-2 – BLM helicase inhibition, WRN selectivity check | shares compounds with WRN helicase inh-1 | Recombinant BLM helicase DNA unwinding, red fluorescence | Potency, µM (highest dose often 57.1 µM), without a hit: at the highest dose activity change, negative = inhibition, actives largely listed as inhibitors | actives 60% (n = 610); note: nearly all actives have a fitted effect of over 60% in size
Active calls of the source: *; i = inactive; ? = inconclusive; . = no result shown; [ ] = another dose, or the depositor's remark. Rows were chosen to be rich in hits. Some 0.99% of all compounds tested hit in one or more screens of this group. Calls come from the whole dose curve; as a rule, active = well fitted curve in the direction sought with a large enough effect; inconclusive = small, poorly fitted or top-dose-only effect, or another doubt; inactive = no such curve, though single readings can be large; an effect the other way counts as inactive or inconclusive. Potency is the fitted concentration of half-maximal effect.

SMILES | FEN1 inh | BLM helicase inh-1 | RECQ1 helicase | L3MBTL1 inh | WRN helicase inh-1 | WRN helicase inh-2 | TO DNA binding | BLM helicase inh-2
COc1cc(/C=C2\SC(=S)N(Nc3ncc(C(F)(F)F)cc3Cl)C2=O)ccc1O | ? | -20% | 28µM* | . | 32µM* | 7.6µM* | -25% | 6.1µM*
COC(=O)c1c(NC(=O)CCCOc2cccc(C)c2)sc2c1C(C(=O)OC)CC2 (centres undefined) | 71µM* | -12% | . | . | . | -14% | -23% | ?
N#C/C(=C\c1ccc(-c2cc(Cl)ccc2Cl)o1)C(=O)Nc1ccccc1C(=O)O | ? | 11µM* | . | . | . | 17µM* | 11µM* | 3µM*
CCn1cc(C(=O)O)c(=O)c2cc(F)c(N3CCN(S(=O)(=O)c4ccc(Br)cc4)CC3)cc21 | . | -1% | i | 5% | . | . | . | .
COc1ccccc1OCCSc1nc(-c2ccc(C(C)(C)C)cc2)nc2cc(=O)[nH]n12 | -27% | -7% | . | . | . | ? | ? | 27µM*
CCCc1cc(CN2CCOCC2)c(O)c(CN2CCOCC2)c1O | 1% | . | . | . | 18µM* | -13% | -3% | -25%
CCOc1cc2c(cc1/C=C1/NC(=O)N(CC(=O)OC)C1=O)OCO2 | 2% | -6% | -5% | 18% | 0% | . | . | .
CN(C)c1ccc(C=Cc2nccc3ccccc23)cc1 | . | . | . | . | 79µM* | ? | 221% | ?
CN1CCN(C2=C(Cl)C(=O)c3ccccc3C2=O)CC1 | ? | . | . | . | ? | ? | -14% | 3.4µM*
COc1cc(/C=C2/C(=O)c3cccc([N+](=O)[O-])c3C2=O)c(Br)cc1O | ? | -19% | 25µM* | -15% | 4.2µM* | ? | ? | ?
N#C/C(=C/c1ccc(O)c(O)c1)c1nc2ccccc2[nH]1 | ? | ? | . | . | 35µM* | 6.1µM* | 28% | 8.6µM*
Cc1ccccc1NC(=S)c1ccc2ccccc2n1 | -13% | -6% | . | . | -5% | . | . | .
Nc1ccc(S(=O)(=O)c2cc(O)c3ccccc3c2O)cc1 | ? | . | . | . | 28µM* | 24µM* | 24µM* | 22µM*
CC(=O)NCCNc1ncnc2ccc(-c3ccc4c(c3)OCO4)cc12 | . | 3% | i | . | . | . | . | .
COc1cc(NC(=O)c2noc3c2CCC3)c(OC)cc1Cl | ? | 4% | -11% | . | ? | ? | -5% | 22µM*
CCS(=O)(=O)C1=NN2C(=N)/C(=C\c3ccc(OCCOc4cccc(OC)c4)c(OC)c3)C(=O)N=C2S1 | -2% | -21% | . | . | -33% | . | . | .
O=C(O)COc1ccccc1/C=C1\SC(=S)N(NC(=O)c2ccccc2O)C1=O | ? | . | . | 13µM* | ? | ? | -9% | -23%
Oc1ccc(NCc2cccc(OCc3ccccc3)c2)cc1 | ? | ? | -10% | ? | 22% | . | . | .
O=C(NCCc1ccccc1)c1nccc2ccccc12 | -5% | . | . | 13% | 1% | . | . | .
CCC(c1nnnn1CCc1ccccc1)N1CCN(C(=O)c2ccco2)CC1 (centres undefined) | -11% | 0% | -7% | -3% | 3% | . | . | .
CC(=O)NN1C(=O)/C(=C/c2ccc(Br)o2)SC1=S | 40µM* | -10% | ? | . | 50µM* | -20% | 2% | -20%
COc1ccc(-n2c(O)c(/C=N/NS(=O)(=O)c3ccc(C)c([N+](=O)[O-])c3)c3ccccc3c2=O)cc1OC | -10% | -16% | -4% | -15% | ? | 19µM* | 295% | 22µM*
O=[N+]([O-])c1c(Nc2ccc(O)cc2)cc(Cl)c2nonc12 | ? | -4% | . | . | ? | ? | 34µM* | ?
COC(=O)c1c(NC(=O)CCCOc2ccc(C)cc2)sc2c1C(C(=O)OC)CC2 (centres undefined) | 79µM* | -10% | . | . | . | -23% | 24µM* | ?
Cn1c2ccc(F)cc2c2nnc(SCC(=O)Nc3cccc(O)c3)nc21 | -21% | 2% | . | -1% | 0% | . | . | .
SMILES | FEN1 inh | BLM helicase inh-1 | RECQ1 helicase | L3MBTL1 inh | WRN helicase inh-1 | WRN helicase inh-2 | TO DNA binding | BLM helicase inh-2
CCn1c(O)c(/C=C/C=C/C=Nc2ccccc2)sc1=S | 12% | -11% | i | -13% | -27% | . | . | .
C=CS(=O)(=O)c1sc(Cl)c(N2CCOCC2)c1[N+](=O)[O-] | -8% | -2% | -9% | -16% | 32µM* | 14µM* | -25% | 3.4µM*
O=C(COc1ccccc1)Nc1ccc(S(=O)(=O)NCc2ccco2)cc1 | 2% | -3% | -1% | -11% | -32%[57.1 µM] | . | . | .
Cc1ccc(NC(=O)CSc2ccc(-c3cccnc3)nn2)cc1Cl | 20% | -9% | i | . | -3% | . | . | .
CC(C)Cc1ccc(C(C)/C=C2/CCC(CN3CCCCC3)C2=O)cc1 (centres undefined) | -20% | . | . | . | 35µM* | -27% | -6% | ?
O=C(CCN1C(=O)/C(=C/C=C/c2ccccc2)SC1=S)Nc1cccnc1 | -4% | ? | -15% | 6% | ? | ? | 10% | ?
Cc1ccc2c(c1)sc(C)[n+]2CCCS(=O)(=O)[O-] | 0% | -1% | 4% | . | -5% | . | . | .
CCN(CC)C(=O)c1ccccc1NC(=O)c1cccc(S(=O)(=O)N(CC)CC)c1 | -1% | 3% | -5% | 4% | 0% | . | . | .
Cc1cccc(N2NC(=O)/C(=C/c3ccc(-c4ccc(Cl)c(C(=O)O)c4)o3)C2=O)c1 | ? | -12% | ? | . | 40µM* | 9.6µM* | ? | 9.6µM*
CCCn1c(SCC(=O)N2c3ccccc3Sc3ccccc32)nc2ccccc21 | -10% | -6% | -2% | -5% | -4% | . | . | .
O=C(CNC(=O)c1cccc(OC(F)F)c1)Nc1ccc(Cl)cc1 | -11% | -3% | . | . | -1% | . | . | .
COc1cccc(CNC(=O)C2CCN(S(=O)(=O)c3ccccc3)CC2)c1 | 6% | 1% | -4% | 0% | 11% | . | . | .
COc1ccccc1N1C(=O)c2cccc3c(C(=O)O)ccc(c23)C1=O | 1% | 2% | -12% | . | -17% | . | . | .
CC(C)n1cnnc1SCC(=O)Nc1ccc(Br)cc1F | 17% | -2% | i | 2% | -3% | . | . | .
CCC1=Nc2cc(C(=O)NCCc3ccccc3)ccc2Sc2ccc(Cl)cc21 | 6% | -4% | . | . | . | . | . | .
COC(=O)c1ccccc1NC1=C/C(=N\S(=O)(=O)c2cccs2)c2ccccc2C1=O | 1% | 6% | -4% | . | -25% | . | . | .
COc1ccc([N+](=O)[O-])c(S(=O)(=O)c2ccc(Cl)cc2)n1 | -20% | 0% | -14% | -3% | 16µM* | ? | -5% | -16%
